Bioassay records as filed in PubChem BioAssay.
Only some compounds are listed: those with a hit (about 11% of all), similar ones and a draw of the others.
AMA1 RON2 block – qHTS for Inhibitors of AMA1-RON; Towards Development of Antimalarial Drug Lead: Primary Screen | AID 720542, 2013 | Plasmodium falciparum AMA1 (3D7) - RON2 peptide interaction | 360,000 tested, 0.2% active | Potency, µM (titrated, usually from 58.2 µM), inactives show at the highest dose activity change, negative = inhibition, hits mostly inhibitors | AlphaScreen AMA1-biotinylated RON2 peptide binding;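 further: 0% = vehicle wells and -100% = peptide control; nearly all actives have a fitted effect of over 45% in size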
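AMA1 (3D7) with his tag at 25 nM final met compounds first, then biotinylated RON2 peptide at 25 nM; detection used donor plus acceptor beads, 10 µg/mL apiece, read by AlphaScreen after 30 min at room temperature.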
HCV inhibitor – qHTS Assay for Inhibitors of Hepatitis C Virus (HCV); 340,000 tested, 3.4% active; Potency, µM (highest dose often 41.8 µM), without a hit: at the top dose activity change, negative = inhibition, most hits filed as inhibitors; Huh7.5.1 HCVcc-Cre infection, luciferase reporter, 44 h
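After 44 h co-culture of compound, cells and HCVcc-Cre (~0.5 moi), substrate is added for 15 min at room temperature and luciferase measured over 15 sec. Cells were seeded at 1,000/well and pre-cultured 4 h.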
Pf growth 96h – Primary qHTS for delayed death inhibitors of the malarial parasite plastid, 96 hour incubation. P. falciparum luciferase reporter growth, 96 h. Potency, µM (titrated, usually from 28.7 µM), for inactives: at the top dose activity change, negative = inhibition, usual class: inhibitors. 320,000 tested, 6.9% active
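Erythrocytes infected with luciferase-expressing P. falciparum were dispensed at 2% hematocrit and 0.05% parasitemia (final), then incubated with compounds 96 hours at 37 C in 5% CO2. Luminescence after detection reagent addition reported growth.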
Pf growth 48h – Primary qHTS for delayed death inhibitors of the malarial parasite plastid, 48 hour incubation; AID 504832, 2011; P. falciparum luciferase growth in erythrocytes, 48 h; 310,000 tested, 5.9% active; Potency, µM (titrated, usually from 28.7 µM), inactives show top-dose activity change, negative = inhibition, most hits filed as inhibitors
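Firefly luciferase activity from engineered P. falciparum reports growth; inhibitors lower the luminescent signal. Cultures contained 2% hematocrit erythrocytes at 0.1% final parasitemia.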
An asterisk follows results filed as active; ? = inconclusive; . = no result given; [ ] = remark or other dose. The call rests on the fitted dose curve; in most records, active means well fitted curve in the direction sought with a large enough effect; inconclusive means small, poorly fitted or top-dose-only effect, or another doubt; inactive means no such curve, though single readings can be large; an effect the other way counts as inactive or inconclusive. Unless noted, on the % scale 0 is the no-effect control and ±100 the full control effect; potency means the concentration at half of the fitted maximal effect.

SMILES | AMA1 RON2 block | HCV inhibitor | Pf growth 96h | Pf growth 48h
Cc1cc(=O)n2nc(N3CCCC(C(=O)N4CCc5ccccc54)C3)sc2n1 (centres undefined) | 3% | 1% | ? | -27%
CCC1OC(=O)CC(O)C(C)[C@@H](O[C@@H]2OC(C)[C@H](O[C@@H]3C[C@@](C)(O)C(O)C(C)O3)C(N(C)C)C2O)[C@H](CC=O)CC(C)C(=O)/C=C/C(C)=C/[C@@H]1COC1OC(C)C(O)C(OC)[C@@H]1OC (some centres undefined) | . | . | 0.76µM* | ?
CCN1C[C@@H]2[C@@H]3C(=O)N(C)C(=O)[C@@H]3[C@](C)(C1=O)N2C(=O)c1ccc(Cl)c(Cl)c1 | 7% | 20% | . | .
Cc1ccc(NC(=O)Cn2c([N+](=O)[O-])cnc2C)cc1Cl | 12% | 2% | 49% | 13%
CCO[C@@H]1OC(C(=O)Nc2ccccc2)=C[C@H](c2ccc3c(c2)OCO3)[C@H]1CCCO | -3% | 0% | ? | -47%
CCCCCCCCCCC[N+](C)(C)CC/C=C1/c2ccccc2Sc2ccc(Cl)cc21 | -8% | -28% | ? | .
COc1ccc(-c2cc(C(=O)N3CCCc4ccccc43)no2)cc1 | -12% | -1% | 71% | -15%
CC(=O)OC1CC2CCC1(C)C2(C)C (centres undefined) | . | . | 12% | -7%
CCOC(=O)C(C)Sc1nc2c(cnn2-c2ccc(C)cc2)c(=O)[nH]1 (centres undefined) | -20% | 11µM* | ? | -30%
COc1cccc(C(=O)N2CCN(Cc3ccc(OC)cc3OC)CC2)c1 | ? | -5% | -11% | -10%
O=C(NCCCN1CCCC1)c1cc2c(Cl)nc3ccccc3c2s1 | 0% | 18µM* | 5.9µM* | ?
O=C(c1cc[n+]([O-])cc1)N1CCCC(N2CCN(c3cccc(C(F)(F)F)c3)CC2)C1 (centres undefined) | -15% | . | ? | 12µM*
CCN(CC)C(=S)NC(=O)c1ccc(OC)c(Br)c1 | 13% | 33% | -15% | ?
O=C1OC(O)c2cccc3cccc1c23 (centres undefined) | -4% | . | . | .
COc1ccc(N(C)S(=O)(=O)c2cccc(C(=O)N3CCN(c4ccccc4)CC3)c2)cc1 | ? | ? | ? | 10µM*
O=C(NNc1nc(-c2ccccc2)cs1)c1ccco1 | 0% | ? | 1.5µM* | 12µM*
CCC1(c2ccc(F)cc2)NC(=O)N(CC(=O)Nc2ccc(C)c(S(=O)(=O)N3CCOCC3)c2)C1=O (centres undefined) | -3% | -24% | -29% | 18%
CCOc1ccccc1OCCCC(=O)N(CC)CC(=O)Nc1c(F)cccc1F | -6% | -8% | 7% | -28%
O=S(=O)(NCc1ccco1)c1ccccc1Br | -4% | 2% | ? | -4%
COc1cc(/C=C2\SC(=O)N(CCN)C2=O)ccc1OS(=O)(=O)c1cc(C)ccc1C | 5% | 13µM* | -25% | -1%
CC(C)(C)NNC(=S)Nc1cccc(F)c1 | 35% | ? | 8.3µM* | 10µM*
CCn1cc([N+](=O)[O-])c(C(=O)N2N=C(c3ccccc3)CC2c2ccc([N+](=O)[O-])cc2)n1 (centres undefined) | -9% | -30% | ? | 13µM*
O=C(Nc1ccc2c(c1)OCCO2)c1ccc(CN2CCOCC2)cc1 | 3% | -29% | ? | 86%
COc1cc(C2NC(=O)NC(O)(C(F)(F)F)C2C(=O)c2cccs2)ccc1O (centres undefined) | 7% | -2% | 13µM* | 0%
COc1cccc(C2CC(c3cccs3)=NN2C(=O)CCC(=O)O)c1OC (centres undefined) | -1% | 0% | -14% | ?
SMILES | AMA1 RON2 block | HCV inhibitor | Pf growth 96h | Pf growth 48h
Cc1cc(N2O[C@H]3C=C[C@@H]2C3)no1 | 9% | -4% | . | .
CC1(C)CC(=O)C2=C(C1)c1c(ccc3ccccc13)NC2c1ccc(OCC(=O)O)cc1 (centres undefined) | 1% | 12% | -29% | 10µM*
CC1CCN(c2c(NCC3CCC(C(=O)NCCC4=CCCCC4)CC3)c(=O)c2=O)CC1 (centres undefined) | -6% | -3% | ? | 7.4µM*
C=C(C)COc1ccc(-c2[nH]ncc2Oc2ccccc2OCC)c(O)c1 | 110% | ? | 1.2µM* | 1.3µM*
CSc1ccc(S(=O)(=O)N2CCC(C(=O)NC3CC3)CC2)cc1 | 11% | 7% | -9% | 4.1µM*
Cc1ccc(S(=O)(=O)N2CCCCC2)cc1NC(=O)CNC(C)c1ccc(Cl)c(Cl)c1 (centres undefined) | 4% | 8.9µM* | ? | ?
CCCCCCn1c(O)c(C=NC2CCCCC2N)c(=O)[nH]c1=O (centres undefined) | 76% | -3% | 6.6µM* | 8%
O=C(NCCC1=CCCCC1)C1CCC(CNc2c(N3CCCCC3)c(=O)c2=O)CC1 (centres undefined) | -13% | 8% | ? | 9.3µM*
COc1ccc(/C=N/Nc2ncnc(Cl)c2N)cc1OC | 44% | 26% | 24% | 6%
CCOc1ncccc1C(=O)OCC(=O)c1cccc(Br)c1 | -11% | -4% | 6% | 18%
O=S(=O)(c1ccccc1)n1c(C(O)c2ccccn2)cc2ccccc21 (centres undefined) | 16% | -8% | -10% | 4%
O=C1NC[C@H](CCCCN2CCN(Cc3ccccc3)C(=O)C2=O)N(Cc2ccccc2)C1=O | -3% | . | . | .
O=C1CCC(C(=O)OCC(=O)Nc2cc(Cl)ccc2F)=NN1 | 11% | 7% | . | .
C/C(=N\Nc1ccccn1)c1ccc(S(=O)(=O)NCc2ccco2)cc1 | -9% | 0% | 4% | 0%
Cc1ccc(NC(=O)c2ccc(S(=O)(=O)N3CCC(C)CC3)cc2)cc1 | -3% | -12% | . | 10µM*
CNc1nnc(-c2cc3ccccc3oc2=O)s1 | -1% | -16% | -1% | 45%
CCC(=NCc1ccc(F)cc1)c1c(O)n(C)c(=O)n(C)c1=O | -7% | 10µM* | 68% | 0%
CCN(CC)S(=O)(=O)c1ccc(N2CCOCC2)c(NC(=O)c2cc(C)cc(C)c2)c1 | -22% | -25% | ? | 10µM*
COc1ccc(Cl)cc1NC(=O)N1CCN(CCc2ccccc2)CC1 | -10% | ? | 1% | ?
Cc1[nH]n2c(=O)cc(Cc3ccccc3)nc2c1C#N | 0% | 13% | 10µM* | -7%
CCOC(=O)CC(NS(=O)(=O)c1ccc(OC)c(C)c1)c1cccc([N+](=O)[O-])c1 (centres undefined) | 19% | -15% | ? | -20%
CCS(=O)(=O)c1nnnn1-c1ccccc1S(C)(=O)=O | 10% | . | . | 9.3µM*
Cc1ccc(C)c(N2CCN(C(=S)Nc3ccc4nc(N5CCOCC5)cc(C)c4c3)CC2)c1 | 1% | ? | 6% | ?
CCOc1ccc(Nc2cc(=O)oc3ccccc23)cc1 | -6% | -27% | 1.7µM* | 1.3µM*
CC1(C)CC(NC(=O)c2cccc(S(=O)(=O)N(Cc3ccccc3)c3ccccc3)c2)CC(C)(C)N1 | 2% | 2.2µM* | 13µM* | 10µM*
